The list is not random: actives were taken first. Their share in the collection is about 2.4%.
D2 PAM-1 = potentiates the human D2 dopamine receptor allosterically; P14416; DiscoveRx D2 beta-arrestin cells, luminescence, 90 min; 100% = 57 uM dopamine signal; potentiation, % (test concentration not listed); 360,000 compounds, 0.23% hits; AID 624464; in the data active = potentiation above about 50%; inconclusive = mostly about 30% to 49%
Target sequence (P14416 whole entry, looked up): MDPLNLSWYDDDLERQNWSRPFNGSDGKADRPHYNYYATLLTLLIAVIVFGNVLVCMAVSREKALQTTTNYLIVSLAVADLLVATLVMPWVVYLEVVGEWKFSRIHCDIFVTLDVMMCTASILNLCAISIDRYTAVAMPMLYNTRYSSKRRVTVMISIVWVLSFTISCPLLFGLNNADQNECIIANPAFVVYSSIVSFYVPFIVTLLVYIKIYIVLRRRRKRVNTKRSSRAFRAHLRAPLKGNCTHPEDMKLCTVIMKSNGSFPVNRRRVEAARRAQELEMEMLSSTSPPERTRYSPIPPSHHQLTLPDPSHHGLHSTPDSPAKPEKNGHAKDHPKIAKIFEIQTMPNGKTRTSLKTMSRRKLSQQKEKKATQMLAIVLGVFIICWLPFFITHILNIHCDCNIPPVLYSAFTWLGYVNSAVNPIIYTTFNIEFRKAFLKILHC
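PathHunter beta-arrestin assay in DiscoveRx D2 cells. Compounds were added with an EC20 of dopamine (50 nM final) for 90 min at 37 deg C. Luminescence was read 1 h after detection reagent, with 57 uM dopamine as the EC100 control.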
D2 PAM-2 = D2 dopamine receptor (human) potentiation. P14416. HEK293 T-REx D2, calcium flux, EC20 dopamine potentiation. 340,000 compounds, 0.34% hits. potentiation, % at 10 µM. AID 485347;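 active = potentiation over 3 SD above the plate norm, cut at about 30% in these data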; note: 0% is about no effect
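Primary screen. Calcium kinetics in induced HEK293 T-REx D2 cells: compound pre-addition 180 s, EC20 dopamine, 180 s more.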
D2 ag-1 = agonists of human D2 dopamine receptor (beta-arrestin); P14416; DiscoveRx PathHunter D2 beta-arrestin, luminescence, 90 min; 100% = 57 uM dopamine signal; activation, % (concentration not given with the values); 360,000 compounds, 0.084% hits; AID 624465; in the data active = activation above about 40%; inconclusive = between about 15% and that limit
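DiscoveRx PathHunter D2 beta-arrestin cells (2,100/well) attached overnight, then compound-stimulated 90 min at 37 C in HBSS/10 mM HEPES/0.1% Tween-20 buffer; beta-galactosidase complementation read by luminescence after 1 h at ambient temperature. Dopamine 57 uM final (EC100) as control.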
D2 antagonist = antagonizes the human D2 dopamine receptor. P14416. HEK293 TREx D2 cells, calcium flux, dopamine EC80. inhibition, % at 10 µM. 340,000 compounds, 2% hits; in the data active = inhibition above about 30%; inactive = below that, where a call was filed; note: 0% is about no effect
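Dopamine at EC80 is the agonist stimulus; test compounds precede it by 180 s. Calcium flux read kinetically in a force-coupled, inducible HEK293 T-REx D2 cell line.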
D2 ag-2 = activates the human D2 dopamine receptor; P14416; AID 485358; activation, % at 2 µM; HEK293 T-REx D2 cells, calcium flux agonist mode; 340,000 compounds, 0.53% hits;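 active = activation over 3 SD above normal in the single-dose calcium agonist read, cut at about 30% in these data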; note: 0% is about no effect
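In this primary screen, compounds producing a positive calcium signal within 180 s of addition to tetracycline-induced, force-coupled HEK293 Trex D2 cells are flagged; cells are dye-loaded with a no-wash calcium kit beforehand.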
Active calls of the source: *; ? = inconclusive; / = not tested or not shown.

SMILES | D2 PAM-1 | D2 PAM-2 | D2 ag-1 | D2 antagonist | D2 ag-2
COc1ccc(NC(=S)N(CCCN2CCC(C)CC2)Cc2cccs2)cc1 | -18.4 | / | -0.9 | 18.1 | -0.9
COc1ccc2sc(N(Cc3cccnc3)C(=O)c3ccc4c(c3)OCCO4)nc2c1 | / | 10.0 | / | / | 0.2
CCOC(=O)c1c(-c2ccccc2)oc2ccc(NS(=O)(=O)c3ccc(C)cc3)cc12 | / | -15.8 | / | / | /
Cc1ccc(C(=O)NC(=S)Nc2ccc(Oc3ccc(Cl)cc3)cc2)cc1 | -4.2 | 37.4* | -3.1 | -0.1 | 0.3
COc1ccc(CCNC(=O)COC(=O)C2CC2)cc1 | 0.6 | -0.5 | -2.9 | 31.3* | 0.6
COc1ccc(N2CCN(C(=O)C3CCN(S(=O)(=O)c4cccc5nonc45)CC3)CC2)cc1 | / | 16.0 | / | / | 0.2
O=C(NNc1nc2ccc(F)cc2s1)c1cccc(F)c1 | -20.4 | -13.8 | 5.8 | 40.7* | 5.0
O=C(O)CCSc1nc(C(F)(F)F)cc(=O)n1-c1ccccc1 | -8.7 | 6.9 | -2.3 | 32.7* | 0.5
CCOc1ccccc1N1CCN(Cc2ccc(OC)c(OC)c2OC)CC1 | -20.3 | 0.9 | -1.4 | 23.2 | -3.2
CCCCn1c(N)c(N(CCC(C)C)C(=O)c2cccc(N3C(=O)c4ccccc4C3=O)c2)c(=O)[nH]c1=O | -10.8 | / | -0.9 | / | /
C=C1CC(C)OC(c2ccccc2OCC(O)CN2CCCCC2)C1 (configuration not stated) | 5.2 | -7.6 | -1.3 | 65.1* | 0.3
COc1ccc(OC)c(NC(=O)Cn2ccc3ccccc3c2=O)c1 | / | -16.8 | / | / | 0.3
Cc1cc(F)ccc1NC(=O)C1CCCN(S(=O)(=O)c2ccc3c(c2)CCCC(=O)N3)C1 (configuration not stated) | / | 4.5 | / | / | /
CCC(=O)N1CCc2cc(S(=O)(=O)CCC(=O)Nc3ccc(OC)cc3)ccc21 | -5.3 | 8.5 | -3.3 | 7.8 | 1.5
COc1ccc(C/C(N)=N/OC(=O)C(c2ccccc2)c2ccccc2)cc1OC | 50.1* | -0.4 | 7.4 | -16.6 | 1.0
COc1cc(CCC(=O)OCC(=O)Nc2ccc(C(N)=O)cc2)cc(OC)c1OC | 6.7 | 2.7 | 6.3 | 38.6* | 0.1
NC(=O)C1CCCNC1 (configuration not stated) | 1.2 | -12.4 | -0.3 | 46.6* | 1.6
COc1cc(/C=C/C(=O)CC(=O)/C=C/c2ccc(O)c(OC)c2)ccc1O | -9.7 | -13.4 | 4.0 | 26.9 | 53.5*
O=C(C[n+]1ccccc1)N/N=C/c1cc(Br)ccc1O | -19.2 | -8.3 | -6.0 | 36.4* | 1.6
OC(COc1ccc(Cl)cc1)CN1CCN(c2ccccn2)CC1 (configuration not stated) | -10.1 | / | 7.7 | / | /
O=C1c2ccccc2C(=O)c2c(Nc3ccc(CCO)cc3)ccc(O)c21 | -13.7 | -3.6 | 41.1* | 19.5 | 1.2
CCOc1ccc(NC(=O)N(Cc2cn(CC)c3ccccc23)C2CCCCCC2)cc1 | / | 16.1 | / | / | -0.4
CCCN1C(=O)C(O)(CC(=O)c2ccc(OC)c(OC)c2)c2ccccc21 (configuration not stated) | / | -8.0 | / | / | -2.1
CC(C)(C)OC(=O)N1CCC(c2c(C(=O)NCc3ccccn3)cnn2-c2ccccc2)CC1 | / | 4.4 | / | / | 0.4
COCCNC(=O)c1ccc(CS(=O)(=O)c2ccccc2OC)o1 | -2.0 | 9.2 | -19.8 | 5.6 | -1.2
SMILES | D2 PAM-1 | D2 PAM-2 | D2 ag-1 | D2 antagonist | D2 ag-2
CCCNC(=S)NC1CC2CCC(C1)N2Cc1ccccc1 (configuration not stated) | -18.3 | -6.1 | -0.1 | 67.3* | 0.4
OCc1cn(-c2ccccc2)nc1-c1cc2ccccc2o1 | -6.1 | 4.3 | -3.3 | 44.7* | -0.8
CC(OCCN1CCCC1)(c1ccc(F)cc1)c1ccc(F)cc1 | -11.2 | -23.7 | -10.9 | 73.2* | 1.2
COc1ccc([N+](=O)[O-])cc1NC(=O)C(C)c1ccccc1 (configuration not stated) | 5.2 | -2.7 | -0.5 | 32.2* | 0.4
Cc1ccc(C)c(-c2nnc(NC(=O)c3ccco3)o2)c1 | -8.8 | -5.7 | -3.5 | 40.5* | 1.0
CCN1CCN(c2nc(Nc3cccc(C)c3)nc(N)c2[N+](=O)[O-])CC1 | -14.7 | -18.3 | -6.2 | 84.9* | -0.2
COc1ccc(CN2CCN(C(=O)c3cccs3)CC2)cc1Br | 3.1 | / | 14.6 | / | /
Cc1csc(=O)n1CCC(=O)OCC(=O)Nc1ccc(C(N)=O)cc1 | -1.3 | -4.5 | -5.3 | -3.2 | 0.1
COc1ccccc1C/C(N)=N/OC(=O)c1cccc([N+](=O)[O-])c1C | 136.3* | -0.9 | ? | 4.8 | -1.4
CCCCN1C(=O)C(NC(=O)c2ccc(C(C)(C)C)cc2)(C(F)(F)F)C(C(=O)OC)=C1C (configuration not stated) | / | 1.9 | / | / | 0.5
O=C(NCc1ccco1)c1ccc2c(c1)C(=O)c1ccccc1-2 | -6.9 | 13.8 | 2.6 | 30.0* | -1.9
COc1ccc(C(=O)c2c[nH]cc2-c2ccccc2)cc1 | -7.1 | 5.0 | -1.0 | 39.8* | -1.8
CC(C)Cc1nnc(NS(=O)(=O)c2ccccc2)s1 | -11.2 | / | -0.7 | / | /
COc1cccc(C(=O)C2CCCN(Cc3cccc(-n4cccn4)c3)C2)c1 (configuration not stated) | -10.2 | -23.1 | -2.9 | 31.7* | -1.1
Cc1ccc(CNC(=O)CCc2c(C)nc3c4c(C)cc(C)nc4nn3c2C)cc1 | / | 29.6 | / | / | -0.2
CC(C)C(C(=O)Nc1ncn[nH]1)N1C(=O)c2ccccc2C1=O (configuration not stated) | 1.9 | 30.6* | -1.9 | 2.8 | 0.4
COc1ccc2c(c1)c1c(c(=O)n(-c3cccc(Cl)c3)c(=O)n1CC(=O)N1CCCC1)n2C | / | -4.1 | / | / | 0.3
CN1CCN(c2ncc3c(n2)CCN(Cc2ccccc2Cl)C3)CC1 | / | -9.6 | / | / | 0.7
COc1cccc(C2CC(c3ccc(Cl)cc3)n3nc(N)nc3N2)c1 (configuration not stated) | -2.8 | 4.2 | -3.1 | 56.6* | 0.0
CCc1ccc(CCC(=O)Nc2ccc(Cl)cc2)o1 | -5.0 | -11.7 | 1.1 | 41.5* | -1.0
COc1cc(NC(=O)C2CCN(C(=O)c3sc4nc[nH]c(=O)c4c3C)CC2)cc(OC)c1OC | / | 9.1 | / | / | 0.3
COc1ccccc1N1CCN(CC(=O)c2c(C)n(C)c3ccccc23)CC1 | -31.3 | -25.0 | -1.0 | 24.4 | -0.5
Cc1oc(-c2ccccc2F)nc1CS(=O)(=O)CC(=O)N1CCN(c2ccc(Cl)cc2)CC1 | / | 5.0 | / | / | /
C=CCNC(=O)c1cc(Cl)ccc1[N+](=O)[O-] | -32.0 | -3.9 | -0.9 | -2.6 | 0.8
O=C(CSc1cn(CC(=O)N2CCCCC2)c2ccccc12)NCc1ccc(F)cc1 | / | -1.1 | / | / | -0.3
OC(CNCC1CCCO1)COc1ccc(OCC(O)CNCC2CCCO2)cc1 (configuration not stated) | -17.4 | 43.3* | -1.9 | -7.0 | -0.4

Assay outcomes: PubChem, National Center for Advancing Translational Sciences (NCATS)
